PubChem BioAssay AID1159580 (chemical genetic matrix, 2015)
Hit rate of the full screen: of about 5,500 compounds, about 2,000 (36%) were called active. Inconclusive results (about 18%) are left out. No stated cut-off is given here; in the data, active means normalized growth mostly below about 0.91 (no sharp cut-off); inconclusive means no clear call, values can overlap the other calls; inactive means mostly above about 0.92. The list shows a part of the results.

Experiment: chemical genetic growth profiling, strain panel (AID 1159580);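 further: tested at 20 µM; growth read once vehicle control cultures reached saturation at 30 °C; 1 = growth at the plate median or of vehicle wells; lower values mean less growth of the strain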
Conditions: S. cerevisiae deletion strains, growth OD

Measured: normalized growth

O=C(O)[C@@H](S)[C@@H](S)C(=O)O
active: locus YAL021C, strain ccr4, hits give low values 0.545 | locus YAL026C, strain drs2, hits give low values 0.836 | locus YBR009C, strain hhf1, hits give low values 0.875 | locus YBR231C, strain swc5, hits give low values 0.887 | locus YBR279W, strain paf1, hits give low values 0.922 | locus YDR069C, strain doa4, hits give low values 0.681 | locus YDR137W, strain rgp1, hits give low values 0.73 | locus YDR335W, strain msn5, hits give low values 0.911 | locus YDR392W, strain spt3, hits give low values 0.532 | locus YER155C, strain BEM2 (second series), hits give low values 0.662 | locus YFR010W, strain ubp6, hits give low values 0.828 | locus YGL173C, strain kem1, hits give low values 0.892 | locus YGL240W, strain doc1, hits give low values 0.886 | locus YGL253W, strain hxk2, hits give low values 0.678 | locus YHR013C, strain ard1, hits give low values 0.533 | locus YHR027C, strain rpn1, hits give low values 0.885 | locus YHR030C, strain SLT2, hits give low values 0.337 | locus YHR079C, strain IRE1, hits give low values 0.426 | locus YJL095W, strain BCK1, hits give low values 0.413 | locus YJL166W, strain qcr8, hits give low values 0.859 | locus YJR066W, strain TOR1, hits give low values 0.417 | locus YLL001W, strain dnm1, hits give low values 0.888 | locus YLR113W, strain HOG1, hits give low values 0.443 | locus YLR320W, strain mms22, hits give low values 0.798 | locus YLR357W, strain rsc2, hits give low values 0.798 | locus YLR370C, strain arc18, hits give low values 0.81 | locus YMR058W, strain fet3, hits give low values 0.832 | locus YMR205C, strain PFK2, hits give low values 0.808 | locus YNL071W, strain lat1, hits give low values 0.695 | locus YNL183C, strain NPR1, hits give low values 0.516 | locus YOR106W, strain vam3, hits give low values 0.496 | locus YOR231W, strain MKK1, hits give low values 0.324 | locus YOR270C, strain vph1, hits give low values 0.357 | locus YOR290C, strain snf2, hits give low values 0.722 | locus YPL051W, strain arl3, hits give low values 0.899 | locus YPL256C, strain CLN2, hits give low values 0.474
inactive: locus YAL030W, strain snc1, hits give low values 0.975 | locus YBL061C, strain skt5, hits give low values 0.967 | locus YBR023C, strain chs3, hits give low values 0.962 | locus YBR171W, strain sec66, hits give low values 0.976 | locus YCL011C, strain gbp2, hits give low values 0.921 | locus YCL016C, strain dcc1, hits give low values 0.945 | locus YCL061C, strain MRC1, hits give low values 0.936 | locus YCL069W, strain vba3, hits give low values 0.953 | locus YCR088W, strain abp1, hits give low values 0.971 | locus YDL005C, strain med2, hits give low values 1 | locus YDL040C, strain nat1, hits give low values 0.971 | locus YDR001C, strain nth1, hits give low values 0.971 | locus YDR159W, strain sac3, hits give low values 0.91 | locus YDR195W, strain ref2 1.01 | locus YDR297W, strain sur2, hits give low values 0.975 | locus YDR334W, strain swr1, hits give low values 0.958 | locus YEL003W, strain gim4, hits give low values 0.962 | locus YEL037C, strain rad23, hits give low values 0.953 | locus YEL061C, strain CIN8 (second series), hits give low values 0.977 | locus YER015W, strain faa2, hits give low values 0.958 | locus YER016W, strain bim1, hits give low values 0.952 | locus YER111C, strain swi4, hits give low values 0.965 | locus YGL167C, strain pmr1, hits give low values 0.976 | locus YGL227W, strain vid30, hits give low values 0.978 | locus YHR142W, strain chs7, hits give low values 0.937 | locus YJL092W, strain hpr5, hits give low values 0.932 | locus YJL095W, strain BCK1 (second series), hits give low values 0.973 | locus YJL115W, strain asf1, hits give low values 0.969 | locus YJL129C, strain trk1, hits give low values 0.982 | locus YJL154C, strain vps35, hits give low values 0.979 | locus YJL164C, strain tpk1, hits give low values 0.966 | locus YJL187C, strain SWE1, hits give low values 0.979 | locus YKL160W, strain elf1, hits give low values 0.974 | locus YKR026C, strain gcn3, hits give low values 0.978 | locus YKR091W, strain srl3, hits give low values 0.977 | locus YLL026W, hits give low values 0.932 | locus YLL041C, strain sdh2, hits give low values 0.978 | locus YLR027C, strain aat2, hits give low values 0.938 | locus YLR221C, strain rsa3, hits give low values 0.919 | locus YLR258W, strain gsy2, hits give low values 0.93 | locus YLR262C, strain YPT6 (second series), hits give low values 0.898 | locus YLR342W, strain FKS1, hits give low values 0.964 | locus YLR384C, strain iki3, hits give low values 0.979 | locus YML120C, strain ndi1, hits give low values 0.987 | locus YMR125W, strain sto1, hits give low values 0.951 | locus YMR129W, hits give low values 0.963 | locus YMR231W, strain pep5, hits give low values 0.982 | locus YNL209W, strain ssb2, hits give low values 0.974 | locus YNL248C, strain rpa49, hits give low values 0.926 | locus YNL322C, strain KRE1 (second series), hits give low values 0.97 | locus YNR049C, strain mso1, hits give low values 0.941 | locus YOR001W, strain rrp6, hits give low values 0.992 | locus YOR070C, strain gyp1, hits give low values 0.961 | locus YOR080W, strain dia2, hits give low values 0.968 | locus YOR083W, strain WHI5, hits give low values 0.924 | locus YOR265W, strain rbl2, hits give low values 0.976 | locus YPL078C, strain atp4, hits give low values 0.96 | locus YPL106C, strain sse1, hits give low values 0.931 | locus YPL240C, strain hsp82, hits give low values 0.987
